Results from PubChem BioAssay (NCI).
About 83,000 compounds went through this panel and 20% of them were active in at least one assay; those are over-represented in the sample as a whole.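 Percent growth is the endpoint: 0 to 100 indicates growth inhibition (40 means 60% inhibition), 0 means no net growth, and negative values indicate cell death.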 Activity calls are given as the source filed them. Rule for the calls: active = growth percent below 10; inactive = the rest.

Assays:
Assay in all cases: NCI-60 one-dose screen, 48 h (100 = growth as untreated, 0 = no growth, -100 = all killed)
Conditions in all cases: 10 µM
SN12C renal = system: SN12C renal
UO-31 renal = system: UO-31 renal
TK-10 renal = system: TK-10 renal
ACHN renal = system: ACHN renal
CAKI-1 renal = system: CAKI-1 renal
A498 renal = system: A498 renal
CCRF-CEM leukemia = system: CCRF-CEM leukemia
MOLT-4 leukemia = system: MOLT-4 leukemia
SR leukemia = system: SR leukemia

Measured: growth

CCOC(=O)c1ccoc1
inactive: SN12C renal 103% | UO-31 renal 95.4% | TK-10 renal 109% | ACHN renal 96.5% | CAKI-1 renal 98.1% | A498 renal 73.7% | CCRF-CEM leukemia 100% | MOLT-4 leukemia 90.1% | SR leukemia 86.4%

COc1ccc(-c2nn(-c3cccc(NC(=O)Nc4cccc(C(F)(F)F)c4)c3)cc2-c2ccncc2)cc1Cl
active: UO-31 renal -4.03% | CAKI-1 renal 1.63% | A498 renal 0.293% | CCRF-CEM leukemia 2.2% | MOLT-4 leukemia 2.54% | SR leukemia 4.34%
inactive: SN12C renal 19.7% | TK-10 renal 11.8% | ACHN renal 17.5%

COc1ccc([N+](=O)[O-])c(C(=O)O)c1
inactive: SN12C renal 99.9% | UO-31 renal 88% | TK-10 renal 104% | ACHN renal 105% | CAKI-1 renal 95.7% | A498 renal 85.6% | CCRF-CEM leukemia 112% | MOLT-4 leukemia 74.4% | SR leukemia 93.8%

O=C1/C(=C\c2ccc(F)cc2)CN(C(=O)c2ccc([N+](=O)[O-])cc2)C/C1=C\c1ccc(F)cc1
active: CCRF-CEM leukemia 7.75% | SR leukemia -19.3%
inactive: SN12C renal 46.9% | UO-31 renal 24.3% | TK-10 renal 87.3% | ACHN renal 44.3% | CAKI-1 renal 39.4% | A498 renal 52% | MOLT-4 leukemia 27.2%

O=C(O)CC(Cl)C(Cl)CC(=O)O (stereo not given)
inactive: SN12C renal 102% | UO-31 renal 81.1% | TK-10 renal 95.7% | ACHN renal 103% | CAKI-1 renal 91.6% | A498 renal 105% | CCRF-CEM leukemia 89.9% | MOLT-4 leukemia 97.1%
active: SR leukemia 0.349%

Nc1c(C(=O)Nc2ccccc2)sc2nc3c(cc12)CCCC3
inactive: SN12C renal 40.1% | UO-31 renal 44.7% | TK-10 renal 71.7% | ACHN renal 51.5% | CAKI-1 renal 26.7% | CCRF-CEM leukemia 13.1% | MOLT-4 leukemia 15.7% | SR leukemia 10.8%
active: A498 renal -8.95%

COc1cc(-c2cc(/C=C3\C(=O)Nc4ccccc43)[nH]n2)cc(OC)c1OC
inactive: SN12C renal 53.7% | UO-31 renal 37.2% | TK-10 renal 68.1% | ACHN renal 51.1% | CAKI-1 renal 25.4% | A498 renal 46.5% | CCRF-CEM leukemia 22.3% | SR leukemia 34.1%
active: MOLT-4 leukemia 6.03%

CSCCCNC(=O)c1ccc2c(c1)/C(=C/c1[nH]c(C)cc1C)C(=O)N2
inactive: SN12C renal 22% | TK-10 renal 29.4% | CCRF-CEM leukemia 52.2% | MOLT-4 leukemia 29.1% | SR leukemia 10.7%
active: UO-31 renal 9.33% | ACHN renal 0.349% | CAKI-1 renal 9.54% | A498 renal -25.9%

C#Cc1ccc(-n2c(/C=C/c3ccc(O)c(OC)c3)nc3ncccc3c2=O)cc1
inactive: SN12C renal 98.4% | UO-31 renal 73.9% | TK-10 renal 139% | ACHN renal 97.3% | CAKI-1 renal 96% | A498 renal 94% | CCRF-CEM leukemia 91.4% | MOLT-4 leukemia 86.1% | SR leukemia 80.9%

O=C(Nc1cccc(-n2cc(-c3ccncc3)c(-c3ccc(O)c(Cl)c3)n2)c1)Nc1cccc(C(F)(F)F)c1
active: UO-31 renal -9.43% | TK-10 renal -0.882% | ACHN renal 8.15% | CAKI-1 renal -14.5% | CCRF-CEM leukemia -0.796% | MOLT-4 leukemia -25% | SR leukemia -16.7%
inactive: SN12C renal 10.3% | A498 renal 76.6%

O=C(Nc1cccc(-n2cc(-c3ccncc3)c(-c3ccc(O)c(Cl)c3)n2)c1)Nc1ccc(Cl)c(Cl)c1
inactive: SN12C renal 17% | TK-10 renal 16.7% | A498 renal 23.2%
active: UO-31 renal -11.3% | ACHN renal 9.03% | CAKI-1 renal -21.1% | CCRF-CEM leukemia 0.782% | MOLT-4 leukemia -10% | SR leukemia -0.568%

COc1ccc(-c2nn(-c3cccc(NC(=O)c4ccc(Cl)c(Cl)c4)c3)cc2-c2ccncc2)cc1Cl
inactive: SN12C renal 86.7% | UO-31 renal 47.6% | TK-10 renal 85% | ACHN renal 78.8% | CAKI-1 renal 73.1% | A498 renal 54.7% | CCRF-CEM leukemia 61.7% | MOLT-4 leukemia 62.7% | SR leukemia 24.3%

N=C(N)c1ccc(-c2ccc(-c3cccs3)s2)cc1
active: A498 renal -25.9% | CCRF-CEM leukemia -36.1% | MOLT-4 leukemia -48.6% | SR leukemia -35.6%
inactive: SN12C renal 85.9% | UO-31 renal 17.1% | TK-10 renal 67.8% | ACHN renal 85.8% | CAKI-1 renal 85.2%

N#CCCN1C/C(=C/c2ccc(Br)cc2)C(=O)/C(=C/c2ccc(Br)cc2)C1
active: SN12C renal -51.2% | UO-31 renal -91.3% | TK-10 renal -29.1% | ACHN renal -53.5% | CAKI-1 renal -7.84% | A498 renal -39.7% | CCRF-CEM leukemia -5.67% | MOLT-4 leukemia 2.26% | SR leukemia -17.3%

COc1ccc(-c2nn(-c3cccc(NC(=O)c4cccc(C(F)(F)F)c4)c3)cc2-c2ccncc2)cc1Cl
inactive: SN12C renal 45.3% | UO-31 renal 13.9% | TK-10 renal 41% | ACHN renal 36.8% | CAKI-1 renal 11.3% | MOLT-4 leukemia 24%
active: A498 renal -11.9% | CCRF-CEM leukemia 7.1% | SR leukemia 4.46%
